Bioassay records (PubChem)
HT1080-NT tox – qHTS for induction of synthetic lethality in tumor cells producing 2HG: qHTS for the HT-1080-NT fibrosarcoma cell line | HT-1080-NT fibrosarcoma viability, CellTiter-Glo ATP luminescence, 48 h | Potency, µM (titrated, usually from 46.1 µM), for the others: at the top dose activity, negative = less viability, usual class: cytotoxic | hit rate 1.6% among 360,000 | AID 686970, 2013;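 note: NT is the 2HG producing partner of a matched IDH1 knockdown line; 0% = DMSO-treated cells and -100% = media-only wells without cells; nearly all actives have a fitted effect of over 55% in size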
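Viability of the 2HG-overproducing fibrosarcoma line after 48 hours of compound exposure at 37 degrees C was determined by luminescence with CellTiter-Glo, and concentration-effect curves were then fitted and categorized.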
HT1080 IDH1KD tx – qHTS for induction of synthetic lethality in tumor cells producing 2HG: qHTS for the HT-1080-IDH1KD cell line; hit rate 2% among 360,000; Potency, µM (titrated, usually from 46.1 µM), for the others: top-dose activity, negative = toxicity, usual class: cytotoxic; AID 686971, 2013; HT-1080 IDH1 knockdown viability, ATP luminescence, 48 h;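 note: 0% = DMSO wells and -100% = cell-free medium wells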
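Luminescent ATP read-out (CellTiter-Glo, 10 min at room temperature) after 48 h compound exposure at 37 °C gave viability of IDH1-knockdown HT-1080 cells. Activity was normalised to DMSO and cell-free wells, then fitted as concentration-response curves.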
KB-V1 cytotox – qHTS assay for MDR1-selective chemotherapeutics: Primary screen using the drug-selected MDR subline cells KB-V1; hit rate 3.4% among 400,000; AID 1347076, 2019; Potency, µM (series often up to 46.1 µM), hits mostly cytotoxic; KB-V1 MDR cells viability, CellTiter-Glo, 72 h; note: % is set by controls: 0 for no effect and ±100 for the full control effect; nearly all actives have a fitted effect of over 60% in size
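Readout: CellTiter-Glo luminescence, 10 min after addition. Cells: KB-V1 MDR subline, 72 h at 37 degrees C with compound. Analysis: corrected, normalized data fitted to concentration-effect curves.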
KB-3-1 tox – qHTS assay for MDR1-selective chemotherapeutics: Primary screen using the parental adenocarcinoma cell KB-3-1; Potency, µM (series often up to 46.1 µM), hits mostly cytotoxic; KB-3-1 viability, CellTiter-Glo ATP luminescence, 72 h; hit rate 1.4% among 400,000; note: % is set by controls: 0 for no effect and ±100 for the full control effect; nearly all actives have a fitted effect of over 60% in size
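Multi-concentration cytotoxicity screen in KB-3-1 cells grown in DMEM lacking phenol red with 10% FBS. After 72 h at 37 °C with compound, ATP-dependent luminescence was recorded.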
SW480 rereplic – A quantitative high throughput screen for small molecules that induce DNA re-replication in SW480 colon adenocarcinoma cells; SW480 DNA re-replication, Hoechst DNA content imaging, 48 h; Potency, µM (doses to about 46.1 µM), without a hit: at the top dose re-replication activation, most hits filed as activators; hit rate 1.8% among 340,000; note: % of control where 0% means no effect; nearly all actives have a fitted effect of over 55% in size
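Readout is total intensity of Hoechst-stained nuclei, excited at 405 nm and collected at 500-530 nm. Compound treatment lasted 48 hr at 37 C in 5% CO2 before staining.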
MCF10A rerep – A quantitative high throughput screen for small molecules that induce DNA re-replication in MCF 10a normal breast cells; Potency, µM (series often up to 46.1 µM), inactives show top-dose activity, positive = re-replication, hits mostly activators; hit rate 2.9% among 350,000; MCF 10A DNA re-replication, Hoechst nuclear intensity, 48 h; AID 624296, 2012; note: % of control where 0% means no effect; nearly all actives have a fitted effect of over 50% in size
Numbers without * were called inactive; i = inactive; u = inconclusive; x = no result shown. Only some compounds are listed: those with a hit (about 8% of all), similar ones and a draw of the others. Calls come from the whole dose curve; as a rule, active = well fitted curve in the direction sought with a large enough effect; inconclusive = small, poorly fitted or top-dose-only effect, or another doubt; inactive = no such curve, though single readings can be large; an effect the other way counts as inactive or inconclusive. Potency is the fitted concentration of half-maximal effect.

SMILES	HT1080-NT tox	HT1080 IDH1KD tx	KB-V1 cytotox	KB-3-1 tox	SW480 rereplic	MCF10A rerep
CCOC(=O)[C@]12CCC=C1N(Cc1ccc3c(c1)OCO3)C(=O)[C@H](CC(=O)N1CCCCC1)C2	1%	9%	i	i	x	x
O=C(NCCC1CCCCN1S(=O)(=O)c1ccccc1)C(=O)Nc1ccc(F)cc1F (stereo unspecified)	-10%	-19%	u	u	u	18µM*
CCCOc1ccc(C(=O)Nc2ccc(S(=O)(=O)N3C[C@@H]4C[C@@H](C3)c3cccc(=O)n3C4)cc2)cc1	8.2µM*	u	i	u	24%	-55%
CN(C)S(=O)(=O)c1ccc(SCC(=O)Nc2ccc3c(c2)OCCO3)nc1	3%	0%	i	i	-1%	6%
COc1ccccc1C(=O)NC(=O)Nc1cccc(Cl)c1	-9%	1%	i	i	-10%	1%
CC(C)(C)C(=O)NC(Nc1cccc2cccnc12)C(Cl)(Cl)Cl (stereo unspecified)	-26%	-26%	u	i	23µM*	21µM*
Cc1cc(C(=O)N/N=C/c2ccc(-c3cccc([N+](=O)[O-])c3)o2)n[nH]1	8%	3%	i	i	4%	6%
CCOC(=O)c1c(NC(=O)COc2ccc(CC)cc2)sc2c1CCCC2	x	x	i	i	x	x
Nn1c(SCC(=O)Nc2cc(C(F)(F)F)ccc2Cl)nncc1=O	-13%	-23%	i	i	-5%	17%
CCCCn1nnnc1C1(C)CCC(=O)N1CCCn1ccnc1 (stereo unspecified)	u	u	i	13µM*	x	x
O=C(O)CCn1cc(/C=C\C(=O)c2ccc(Cl)cc2)c(-c2cccc(Br)c2)n1	-18%	u	i	i	-3%	12µM*
CCOc1ccc(-c2nc(N)ncc2-c2ccc(Cl)cc2)c(O)c1	u	-30%	i	i	-30%	u
CC(=O)c1ccc(NC(=O)c2ccc3c(=O)n4c(nc3c2)CCCCC4)cc1	-11%	-1%	u	i	u	-2%
c1ccn2cc(C34CC5CC(CC(C5)C3)C4)nc2c1	-15%	-22%	i	i	12%	11%
CCn1c(=O)c(C(=O)NCc2ccc(Cl)cc2)c(O)c2ccccc21	2%	8%	i	i	-52%	0.58µM*
CC(C)(C)c1ccc(CN(Cc2ccco2)Cc2nnnn2C2CCCC2)cc1	-2%	u	16µM*	i	13%	u
CNC(=S)N(Cc1ccc2c(c1)OCO2)C1CC(=O)N(c2ccc(F)cc2)C1=O (stereo unspecified)	-24%	-11%	16µM*	u	11%	-22%
O=C(COc1ncnc2ccccc12)Nc1ccc(Cl)c(S(=O)(=O)N2CCOCC2)c1	2%	4%	i	i	2%	-3%
C[C@H](CO)N1C[C@H](C)[C@@H](CN(C)S(C)(=O)=O)Oc2c(NC(=O)Cc3ccccc3)cccc2C1=O	-27%	-4%	i	i	0.12µM*	-4%
O=C1CSC2(CCN(CCCN3c4ccccc4Sc4ccc(Cl)cc43)CC2)N1	x	x	x	x	7%	19µM*
Cc1cccc(N2C(S)=C(C#N)C(=O)NC2c2ccco2)c1 (stereo unspecified)	2%	-8%	u	i	-1%	u
O=C(c1cccs1)N1CCCc2ccccc21	2%	-13%	u	i	-3%	23%
O=Cc1ccccc1OCCOc1ccccc1C=O	10µM*	7.1µM*	i	i	u	17%
Cc1nc2c3cc(Cl)ccc3n(CCN3CCOCC3)c2s1	23µM*	21µM*	u	u	u	u
O=C(CN1C(=O)CS/C1=C\c1nc(-c2ccc(Cl)cc2)cs1)Nc1cccnc1Cl	-5%	-7%	i	i	u	u
SMILES	HT1080-NT tox	HT1080 IDH1KD tx	KB-V1 cytotox	KB-3-1 tox	SW480 rereplic	MCF10A rerep
Cc1nc(C)c(-c2csc(Nc3cccc(O)c3)n2)s1	u	u	u	i	-1%	-10%
COCCN1C=C(C(=O)OC)C(c2ccccc2C(F)(F)F)C(C(=O)OC)=C1	13%	18%	i	i	18µM*	16µM*
O=C(CCl)Nc1ccccc1C(=O)c1ccccc1	u	-6%	i	i	15µM*	7.3µM*
N#C/C(=C\c1cn(-c2ccccc2)nc1-c1cc2ccccc2o1)c1nc2ccccc2[nH]1	19%	17%	u	i	2.9µM*	u
O=C(NCCCN1CCN(c2ccc(F)cc2)CC1)NC12CC3CC(CC(C3)C1)C2	16µM*	15µM*	i	i	u	u
COc1ccc(N=c2cc(-c3ccc(O)cc3)oc3ccccc23)cc1	15µM*	16µM*	u	u	0%	u
COc1cc2c(NC3CCN(C)CC3)nc(N3CCCN(C)CC3)nc2cc1OCCCCN(C)C	x	x	i	16µM*	x	x
CCCOc1ccc(F)cc1-c1cc(C(=O)NC2CCCCC2)[nH]n1	-20%	-1%	i	i	x	x
CS(=O)(=O)Nc1ccc(C(=O)Nc2ccc(S(=O)(=O)N3CCCCC3)cc2)cc1	1%	-15%	i	i	-11%	-1%
O=C(CCCN1C(=O)/C(=C/c2ccccc2)SC1=S)NCCCn1ccnc1	-5%	-7%	i	u	-4%	u
CC(NC(=O)c1ccnc(C(C)(C)C)c1)c1ccccc1 (stereo unspecified)	2%	4%	18µM*	u	10%	6%
CC(Oc1ccc(Cl)cc1Cl)C(=O)NCCCCc1ccccc1 (stereo unspecified)	-2%	-13%	u	i	0%	u
O=[N+]([O-])c1ccccc1C=NNC(=S)NN=Cc1ccccc1[N+](=O)[O-]	u	u	u	u	21µM*	18µM*
CCOc1cc(N2CCOCC2)c(OCC)cc1NC(=O)Cn1[nH]c(=O)c2ccccc2c1=O	-6%	-4%	u	i	-7%	-5%
Cc1ncc(CN2CCCC(C(=O)Nc3ccc(-n4ccnc4C)cc3)C2)cn1 (stereo unspecified)	1%	4%	i	i	u	10%
